Source: PubChem BioAssay (NCATS)
Inconclusive results are not listed. Where a call stands in place of a potency, no number is given. Calls of active or inactive are those of the source. Calls follow the shape of the dose curve; as a rule, active = well fitted curve in the direction sought with a large enough effect; inconclusive = small, poorly fitted or top-dose-only effect, or another doubt; inactive = no such curve, though single readings can be large; an effect the other way counts as inactive or inconclusive. Peptide text beside a SMILES is read from it.

Target: Aldehyde dehydrogenase, mitochondrial (Homo sapiens) (UniProt P05091)
Test: qHTS for Inhibitors of the Aldehyde Dehydrogenase Family (ALDH2) Primary screen (AID 2061308); also: nearly all actives have a fitted effect of over 55% in size
Conditions: ALDH2 enzyme inhibition qHTS, 1536-well; series mostly up to 56 µM

SMILES | Potency | activity change, negative = inhibition
O=C1[C@H](O[C@@H]2O[C@H](CO)[C@@H](O)[C@H](O)[C@H]2O)Oc2ccccc2N1O | inactive | –
CC1=CCC2C(C)(C)CCC[C@]2(C)[C@@]12CC[C@](C)(CC(=O)O)O2 (stereo partly specified) | inactive | –
CCCC(=O)O[C@@H]1[C@@H]2[C@@H](OC(C)=O)[C@]3(C)C(=O)[C@H]4[C@@H](OC(C)=O)C(C)(C)C[C@H]4[C@]3(C)C(=O)[C@@]2(OC(C)=O)C[C@@H]1C | inactive | –
CC1(CO)CCCC2(C)C1C(OC(=O)c1ccccc1)CC1C(=O)OCC12O (stereo unspecified) | inactive | –
CC(=O)O[C@@H]1[C@H](O[C@@H]2O[C@@H](CO)[C@H](O)[C@H]2O)[C@@H](O[C@@H]2O[C@@H](C)[C@H](O[C@@H]3OC[C@@H](O)[C@H](O)[C@H]3O)[C@@H](O)[C@H]2O)[C@H](OC(=O)[C@]23CCC(C)(C)C[C@H]2C2=CCC4[C@@]5(C)CC[C@H](O[C@@H]6O[C@H](C(=O)O)[C@@H](O)[C@H](O)[C@H]6O[C@@H]6O[C@H](CO)[C@H](O)[C@H](O)[C@H]6O)[C@@](C)(C=O)C5CC[C@@]4(C)[C@]2(C)CC3)O[C@@H]1C (stereo partly specified) | – | 4.21% [at 11.2 µM] (inactive)
C=C1CCC[C@]2(C)CC[C@@H](C(=C)C(=O)O)[C@H](O)[C@@H]12 | inactive | –
CC1=C2C[C@@]3(C)[C@@H](CCC[C@@H]3C)C[C@@]2(O)OC1=O | inactive | –

Target: Retinaldehyde dehydrogenase 3 (Homo sapiens) (UniProt P47895)
Test: qHTS for Inhibitors of the Aldehyde Dehydrogenase Family (ALDH1A3) Primary screen (AID 2061315)
Conditions: ALDH inhibition qHTS; series mostly up to 56 µM

SMILES | Potency | activity change, negative = inhibition
CC(=O)OC[C@]12[C@@H](OC(=O)c3ccoc3)C[C@@H]3[C@@H](OC(C)=O)[C@]1(OC3(C)C)[C@@](C)(O)C[C@H](OC(=O)c1ccoc1)[C@@H]2OC(=O)c1ccoc1 | inactive | –
CO[C@H]1/C=C/C=C/C=C/C[C@H](OC(=O)[C@@H](C)NC(=O)C2CCCCC2)[C@H](C)[C@@H](O)/C(C)=C/CCc2cc(O)cc(c2)NC(=O)C1 | inactive | –
CC1CCC2(OC1)OC1CC3C4CC=C5CC(O)CC(O[C@@H]6OC[C@@H](O)[C@H](O)[C@H]6O)C5(C)C4CCC3(C)C1(O)C2C (stereo partly specified) | inactive | –
CC1CC(O)C2(C)C(C(=O)O)=CCCC2C1(C)CCc1ccoc1 (stereo unspecified) | inactive | –
Clc1ccc(Nc2nc3ccccc3c3nc(C4CCCCC4)[nH]c23)cc1Cl | inactive | –
COc1ccc(C2(O)CCC(N3CC[C@@H](NC(=O)CNC(=O)c4cccc(C(F)(F)F)c4)C3)CC2)cn1 (stereo partly specified) | inactive | –
Cc1nc2ccc(Oc3ccc(F)cc3)cc2c(=O)n1C[C@H]1CCCN(C(C)C)C1 | inactive | –
CC(=O)O[C@H]1CC(C)(C)CC2[C@@]13[C@H](O)C[C@]1(C)[C@@]2(CCC2[C@@]4(C)CC[C@H](O[C@@H]5OC[C@H](O[C@@H]6O[C@H](CO)[C@@H](O)[C@H](O)[C@H]6O[C@@H]6OC[C@@H](O)[C@H](O)[C@H]6O)[C@H](O)[C@H]5O[C@@H]5O[C@H](CO)[C@@H](O)[C@H](O)[C@H]5O)C(C)(C)C4CC[C@]21C)O[C@@H]3O (stereo partly specified) | inactive | –
CCC(C)C(=O)O[C@@H]1[C@@H](O)[C@@H](O[C@H]2O[C@H](CO)[C@@H](O)[C@H](O)[C@H]2O)O[C@H](CO)[C@H]1O (stereo partly specified) | inactive | –
CO[C@H]1C[C@@H]2CC[C@@H](C)[C@@](O)(O2)C(=O)C(=O)N2CCCC[C@H]2C(=O)O[C@H]([C@H](C)C[C@H]2CC[C@@H](OP(C)(C)=O)[C@H](OC)C2)CC(=O)[C@H](C)/C=C(\C)[C@@H](O)[C@@H](OC)C(=O)[C@H](C)C[C@H](C)/C=C/C=C/C=C/1C | inactive | –
OC(CN1CCN(c2cccc(Cl)c2)CC1)C(c1ccccc1)c1ccccc1 (stereo unspecified) | inactive | –
CSCC1OC(n2cnc3c(=O)[nH]cnc32)C(O)C1O (stereo unspecified) | inactive | –
C[N+]1(C)[C@@H]2CC[C@H]1CC(OC(=O)C(O)c1ccccc1)C2 (stereo partly specified) | inactive | –
CC1OC(O[C@@H]2[C@@H](O)[C@H](OC(=O)[C@]34CCC(C)(C)C[C@H]3C3=CCC5[C@@]6(C)CC[C@H](O[C@@H]7O[C@H](C(=O)O)[C@@H](O)[C@H](O[C@@H]8OC[C@@H](O)[C@H](O)[C@H]8O)[C@H]7O[C@@H]7O[C@H](CO)[C@H](O)[C@H](O)[C@H]7O)[C@@](C)(C=O)C6CC[C@@]5(C)[C@]3(C)C[C@H]4O)O[C@H](C)[C@@H]2OC2OC(C)C(OC3OCC(O)C(O)C3O)C(O)C2O)C(O)C(O)C1O (stereo partly specified) | – | 5.21% [at 11.2 µM] (inactive)
CC1CCCCN1S(=O)(=O)c1ccc(N2CCCC2=O)cc1 (stereo unspecified) | inactive | –
C=CC(C)(O)CC/C=C(\C)C(=O)OCC1OC(OC2CCC3(C)C(CCC4(C)C3CC=C3C5CC(C)(C)C(O)CC5(C(=O)O)CCC34C)C2(C)C)C(O)C(OC2OC(CO)C(O)C(OC3OC(CO)C(O)C(OC4OC(COC5OC(CO)C(O)C(O)C5O)C(O)C(O)C4O)C3O)C2O)C1O (stereo unspecified) | – | -5.36% [at 11.2 µM] (inactive)
C=C1[C@@H]2CC[C@@]3(C)[C@H](c4ccoc4)OC(=O)C[C@]13O[C@H]1CC(=O)C(C)(C)[C@H](CC(=O)OC)[C@]12C | inactive | –
CC(C)[C@@](O)(c1ccc2cc(OC(F)F)c(OC(F)F)cc2c1)c1cn[nH]n1 | inactive | –
CC(=O)OC1CC2(C)C(CCC(C)C23Cc2c(O)cc4c(c2O3)CNC4=O)C(C)(C)C1O (stereo unspecified) | inactive | –
C=C1CC/C=C(/C(=O)O)CCC2C1CC2(C)C (stereo unspecified) | inactive | –

SMILES | Potency | activity change, negative = inhibition
CC(C)=CCC[C@](C)(O[C@@H]1O[C@H](CO[C@@H]2O[C@H](CO)[C@@H](O)[C@H](O)[C@H]2O)[C@@H](O)[C@H](O)[C@H]1O)C1CC[C@]2(C)[C@@H]1[C@H](O)CC1[C@@]3(C)CC[C@H](O[C@@H]4O[C@H](CO)[C@@H](O)[C@H](O)[C@H]4O[C@@H]4O[C@H](CO)[C@@H](O)[C@H](O)[C@H]4O)C(C)(C)[C@@H]3CC[C@]12C (stereo partly specified) | inactive | –
C[C@@H]1CCO[C@H]2Cn3cc(C(=O)NCc4ccc(F)cc4F)c(=O)c(O)c3C(=O)N12 | inactive | –
COc1ccc2nccc(C(=O)CC[C@@H]3CCN(CC#Cc4cc(F)cc(F)c4F)C[C@@H]3C(=O)O)c2c1 | inactive | –
CSCC[C@H](NC(=O)[C@H](CO)NC(=O)[C@H](CCC(=O)O)NC(C)=O)C(=O)N[C@H](C=O)CC(=O)O (Ac-ESMD-aldehyde) | – | -13.4% [at 11.2 µM] (inactive)
C=C1CC2[C@@]3(C)C=CC(=O)C(C)(C)C3=C(O)C(=O)[C@@]2(C)C2(C(=O)OC)C(=O)C(C)OC(=O)[C@@]12C (stereo partly specified) | inactive | –
Cn1c(=O)c(F)c(Nc2ccc(I)cc2F)c2c(=O)n(CC(O)CO)cnc21 (stereo unspecified) | inactive | –
C=C[C@@]1(C)CCC2=C([C@H]1OC(C)=O)[C@H](OC(C)=O)CC1[C@](C)(C(=O)OC)CC[C@H](OC(C)=O)[C@]21C (stereo partly specified) | inactive | –
CC(=O)O[C@@H]1C[C@@H](OC(C)=O)C(C)(C)/C=C/[C@H](C)[C@H](OC(C)=O)[C@@]2(O)C[C@H](C)[C@H](OC(=O)c3ccccc3)[C@@H]2/C=C/1C | inactive | –
C=C[C@](C)(O)CC[C@H]1C(C)=CC(=O)[C@H]2C(C)(C)CCC[C@]12C | inactive | –
CCNC(=O)[C@@H]1CCCN1C(=O)[C@H](CCCN=C(N)N)NC(=O)[C@H](CC(C)C)NC(=O)[C@@H](C)NC(=O)[C@H](Cc1ccc(O)cc1)NC(=O)[C@H](CO)NC(=O)[C@H](Cc1c[nH]c2ccccc12)NC(=O)[C@H](Cc1cnc[nH]1)NC(=O)[C@@H]1CCC(=O)N1 | inactive | –
C/C(=C\CCC(C)C1CC(O)C2(C)C3CCC4C(C)(C)C(OC5OCC(O)C(O)C5O)CCC45CC35CC(O)C12C)C(=O)O (stereo unspecified) | inactive | –
CC(=O)CCC1=C(C)C(O[C@@H]2O[C@H](CO)[C@@H](O)[C@H](O)[C@H]2O)C(O)CC1(C)C (stereo partly specified) | inactive | –
O=C1[C@H](O[C@@H]2O[C@H](CO)[C@@H](O)[C@H](O)[C@H]2O)Oc2ccccc2N1O | inactive | –
CC1=CCC2C(C)(C)CCC[C@]2(C)[C@@]12CC[C@](C)(CC(=O)O)O2 (stereo partly specified) | inactive | –
CCCC(=O)O[C@@H]1[C@@H]2[C@@H](OC(C)=O)[C@]3(C)C(=O)[C@H]4[C@@H](OC(C)=O)C(C)(C)C[C@H]4[C@]3(C)C(=O)[C@@]2(OC(C)=O)C[C@@H]1C | inactive | –
CC1(CO)CCCC2(C)C1C(OC(=O)c1ccccc1)CC1C(=O)OCC12O (stereo unspecified) | inactive | –
CC(=O)O[C@@H]1[C@H](O[C@@H]2O[C@@H](CO)[C@H](O)[C@H]2O)[C@@H](O[C@@H]2O[C@@H](C)[C@H](O[C@@H]3OC[C@@H](O)[C@H](O)[C@H]3O)[C@@H](O)[C@H]2O)[C@H](OC(=O)[C@]23CCC(C)(C)C[C@H]2C2=CCC4[C@@]5(C)CC[C@H](O[C@@H]6O[C@H](C(=O)O)[C@@H](O)[C@H](O)[C@H]6O[C@@H]6O[C@H](CO)[C@H](O)[C@H](O)[C@H]6O)[C@@](C)(C=O)C5CC[C@@]4(C)[C@]2(C)CC3)O[C@@H]1C (stereo partly specified) | – | 3.44% [at 11.2 µM] (inactive)
C=C1CCC[C@]2(C)CC[C@@H](C(=C)C(=O)O)[C@H](O)[C@@H]12 | inactive | –
CC1=C2C[C@@]3(C)[C@@H](CCC[C@@H]3C)C[C@@]2(O)OC1=O | inactive | –
